Test results from PubChem BioAssay (NCATS).
Inconclusive results are not listed. Calls of active or inactive are those of the source. Calls come from the whole dose curve; as a rule, active = well fitted cell-killing curve with a large enough effect; inconclusive = small, poorly fitted or top-dose-only effect; inactive = flat fitted curve, though single readings scatter.

experiment: Cell Viability - LYMP2-015 (AID 971); conditions: LYMP2-015 lymphoblastoid cell viability; series mostly up to 92.2 µM; note: nearly all actives have a fitted effect of over 55% in size
Description: NIH Chemical Genomics Center [NCGC]
NIH Molecular Libraries Screening Centers Network [MLSCN]
National Institutes of Environmental Health Sciences [NIEHS]
National Toxicology Program [NTP]
We have developed a 1536-well cell-based assay for quantitative high throughput screening (qHTS) against a number of cell lines to determine in vitro cytotoxicity of small molecules. This particular assay uses a human lymphoblastoid cell line (LYMP2-015) purchased from Coriell Institute for Medical Research.
NCGC Assay Protocol Summary:
The CellTiter-Glo luminescent cell viability assay (Promega) is a homogeneous method to measure the number of viable cells in culture. The end point readout of this assay is based on quantitation of intracellular ATP, an indicator of metabolic activity, using the luciferase reaction. Luciferase catalyzes the oxidation of beetle Luciferin to oxyluciferin and light in the presence of ATP. The luminescent signal is proportional to amount of ATP present.
Using the CellTiter-Glo luminescent cell viability assay, the amount of cellular ATP was measured in the lymphoblastoid cell line with complete culture medium following compound treatment for 24 hours. The assay was performed in opaque white Kalypsys 1536-well plates. In the screen, tetraoctylammonium bromide was used as positive control. Library compounds were measured for their ability to cause acute toxicity in the cell line, as reflected by a decrease in intracellular ATP levels, in a concentration-dependent manner. […] AC50 values were determined from concentration-response data modeled with the standard Hill equation.
qHTS protocol for CellTiter Glo lymphoblastoid cellular assay
[Step] [Parameter] [Value] [Description]
1. Reagent; 5 uL; 2500 lymphoblastoid cells/well
2. Time; 5 hr; 37 C incubation
4. Controls; 23 nL; Tetraoctylammonium bromide 6.4pM to 92 uM
5. Time; 24 hr; 37 C incubation
6. Reagent; 5 uL; CellTiter Glo reagent
7. Time; 30 min; Room Temperature
8. Detection; Luminescence; Viewlux plate reader
Keywords: cell viability, cytotoxicity, lymphoblastoid cell line, luminescence, NTPHTS, NTPHTS_NCGC, NIEHS, DSSTox, MLSMR, MLSCN, NIH Roadmap, qHTS, NCGC
Potency is the fitted concentration of half-maximal effect.

Row | Compound | Potency
1 | ClC1=C(Cl)C(Cl)(Cl)C(Cl)=C1Cl | 3.98 µM (active)
2 | CC(C)CC(C)Nc1ccc(Nc2ccccc2)cc1 (stereo unspecified) | 39.8 µM (active)
3 | CC(=O)[O-].CC(=O)[O-].O.O.[Cd+2] | 39.8 µM (active)
4 | O=C(CCl)c1ccccc1 | 7.94 µM (active)
5 | C=CC(=O)OCC(CO)(COC(=O)C=C)COC(=O)C=C | 5.01 µM (active)
6 | c1cc(OCC2CO2)cc(OCC2CO2)c1 (stereo unspecified) | 39.8 µM (active)
7 | FC(F)(F)c1ccc(Cl)cc1 | inactive
8 | [Cd+2].[Cl-].[Cl-] | 50.1 µM (active)
9 | CCCCCCCCn1sccc1=O | 3.16 µM (active)
10 | Clc1ccc(C(c2ccc(Cl)cc2)C(Cl)Cl)cc1 | inactive
11 | c1ccc2cc3c(cc2c1)-c1cccc2cccc-3c12 | inactive
12 | N#CC(Cl)Cl | 12.6 µM (active)
13 | [CH3][Hg][Cl] | 3.16 µM (active)
14 | C[C@@H]1CC[C@@]2(OC1)O[C@H]1[C@@H](O)[C@H]3[C@@H]4CC[C@H]5C[C@@H](O[C@@H]6O[C@H](CO)[C@H](O[C@@H]7O[C@H](CO)[C@@H](O)[C@H](O[C@@H]8OC[C@@H](O)[C@H](O)[C@H]8O)[C@H]7O[C@@H]7O[C@H](CO)[C@@H](O)[C@H](O[C@@H]8O[C@H](CO)[C@@H](O)[C@H](O)[C@H]8O)[C@H]7O)[C@H](O)[C@H]6O)[C@H](O)C[C@]5(C)[C@H]4CC[C@]3(C)[C@H]1[C@@H]2C | 15.8 µM (active)
15 | COP(=O)(OC)O/C(=C\Cl)c1cc(Cl)c(Cl)cc1Cl | inactive
16 | O=C(O)C1C(C(=O)O)C2(Cl)C(Cl)=C(Cl)C1(Cl)C2(Cl)Cl (stereo unspecified) | inactive
17 | O=Nc1ccc(Nc2ccccc2)cc1 | 3.98 µM (active)
18 | CN(C)c1ccc(N=O)cc1 | 1 µM (active)
19 | N#CSCSC#N | 5.01 µM (active)
20 | OC(c1ccc(Cl)cc1)(c1ccc(Cl)cc1)C(Cl)(Cl)Cl | inactive
21 | C#CCO | inactive
22 | O=[N+]([O-])c1cc(C(F)(F)F)cc([N+](=O)[O-])c1Cl | 31.6 µM (active)
23 | ClC1=C(Cl)C2(Cl)C3C(Cl)C(Cl)CC3C1(Cl)C2(Cl)Cl (stereo unspecified) | inactive
24 | Nc1ccccc1C(=O)OCCc1ccccc1 | inactive
25 | Oc1c(Br)c(Br)c(Br)c(Br)c1Br | inactive
26 | O=[N+]([O-])C(Br)Br | 10 µM (active)
